Compound activity as filed in PubChem.
TbREL1 primary – TbREL1 inhibition, primary screen; inhibition, % at 9.66 µM; P86926; actives 0.49% (n = 89,000); TbREL1 RNA ligation, FRET fluorescence;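 active = inhibition above the mean inhibition across all screened compounds plus 3 SD, cut at about 11% in these data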
Target sequence (P86926 whole entry, looked up): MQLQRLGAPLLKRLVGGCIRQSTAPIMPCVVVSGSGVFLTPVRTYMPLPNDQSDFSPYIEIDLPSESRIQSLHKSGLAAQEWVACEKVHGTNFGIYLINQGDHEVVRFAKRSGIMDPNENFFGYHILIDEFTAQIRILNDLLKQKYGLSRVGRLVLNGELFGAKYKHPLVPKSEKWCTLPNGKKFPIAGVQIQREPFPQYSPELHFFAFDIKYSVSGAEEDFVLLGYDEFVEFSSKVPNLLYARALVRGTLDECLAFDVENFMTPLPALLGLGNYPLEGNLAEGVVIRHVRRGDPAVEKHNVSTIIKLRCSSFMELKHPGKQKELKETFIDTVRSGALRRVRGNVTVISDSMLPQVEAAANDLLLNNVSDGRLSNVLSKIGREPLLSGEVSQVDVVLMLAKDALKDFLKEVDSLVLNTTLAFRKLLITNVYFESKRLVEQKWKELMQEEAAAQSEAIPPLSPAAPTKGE
TbREL1 conf – TbREL1 inhibition, confirmation; shares compounds with TbREL1 primary; TbREL1 RNA ligation, FRET fluorescence; inhibition, % at 9.66 µM; actives 37% (n = 390); AID 1117282;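 active = mean inhibition across replicates above a set limit taken from the earlier primary screen, cut at about 11% in these data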
Hits are given with their value; n = inactive. Shown is part of a subset that was picked to be rich in hits.

SMILES | TbREL1 primary | others
CCOc1ccc(N(CC(=O)Nc2c(C)n(C)n(-c3ccccc3)c2=O)S(=O)(=O)c2ccc3c(c2)N(C(=O)C2CCC2)CC3)cc1 | n
COc1ccc(CCNC(=O)C2CCCN(Cc3nc(-c4ccccc4C)oc3C)C2)cc1OC (stereo not given) | n
CCCCCn1nnnc1C1(C)CSCC(=O)N1Cc1ccco1 (stereo not given) | n
CC(C)[C@@H]1CC[C@@H](C)C[C@H]1OC[B-](F)(F)F | n
CC(C)C[C@H](NC1(C(=O)NC2CCCCC2)CCC1)C(=O)NCC(c1ccccc1)c1ccccc1 | n
CC(=O)NCCOc1cccc2ccccc12 | n
Cc1cc(SCC(=O)N/N=C/c2ccc(O)c(O)c2O)c(C)cc1Br | n
CC(C)Cc1ccc(C(C)C(N)=NCCc2ccccc2)cc1 (stereo not given) | 12 | TbREL1 conf=12
CCOC(=O)c1oc2cccc(O)c2c1C | n
COc1ccc(CCNC(=O)c2c(N)[nH]c(C(=O)c3ccccc3)c2-c2ccc(N(C)C)cc2)cc1 | n
O=C(CSc1nnc(-c2cccnc2)n1Cc1ccco1)Nc1cc(Cl)ccc1F | n
O=C(Nc1c(-c2ccccc2)nc2ncccn12)c1ccccc1 | n
Nc1[nH]c(C(=O)c2ccccc2)c(-c2cccnc2)c1C(=O)NCCc1c[nH]c2ccccc12 | n
CC(C)(C)c1ccc(S(=O)(=O)N2CCCC2C(=O)N2CCN(c3ccccc3)CC2)cc1 (stereo not given) | n
C=CCn1c(CCNC(=O)c2ccccc2F)nnc1SCC(=O)Nc1ccccc1F | n
O=S(=O)(Nc1cc(S(=O)(=O)N2CCOCC2)ccc1NCC1CCCO1)c1ccc(F)cc1 (stereo not given) | n
COC(=O)C1=C(C(=O)OC)[C@@]2([C@H](Cc3ccc(C)cc3)Nc3ccccc3)C=C[C@@H]1O2 | n
O=C(Nc1ccc(F)cc1)OCCN1CCN(Cc2ccccc2)CCC1=O | n
COc1cc2c(c(OC)c1OC)C1(CCCCC1)CC2NCC=C(C)C (stereo not given) | n
C=CCc1ccc(OCCCOc2ccc(C)cc2OC)c(OC)c1 | n
CCCCOCCCNC(=O)C[C@@H]1C(=O)N(CCc2ccc(Cl)cc2)C2=CCCCC[C@]21C(=O)OC | n
O=C(c1ccc2c3c(cccc13)CC2)C1CCCN(Cc2ccncc2)C1 (stereo not given) | n
O=C(CSc1nc2ccccc2n1CCc1ccccc1)c1ccc(O)c(O)c1 | n
O=C(C1CCCN(S(=O)(=O)c2cc(Cl)ccc2Cl)C1)N1CCCCCC1 (stereo not given) | n
CCOC(=O)[C@@]12CCC3=C1N(CCC3)C(=O)[C@H](CC(=O)NCc1cccs1)C2 | n
SMILES | TbREL1 primary | others
c1ccc2c(C[C@@H]3CNCCN3CCCCC3CCCCC3)cccc2c1 | 13.6 | TbREL1 conf=n
CCN1C(=NCc2cc(OC)c(OC)c(OC)c2)N[C@@H](c2cccc(C(F)(F)F)c2)C(C(=O)OC)=C1C | n
COc1cc(OC)cc(C(C)c2ccc(C)cc2)c1 (stereo not given) | n
C#CCOCCOCCOCCNc1nc(N2CCN(C(=O)[C@H](CCCCN)n3cc([C@@H](N)CC(C)C)nn3)CC2)nc(N2CCN(C(=O)[C@H](Cc3cc4ccccc4[nH]3)n3cc([C@@H](N)CC(C)C)nn3)CC2)n1 | 20 | TbREL1 conf=13
Cc1ccc(Cn2cc(COC(=O)N3CCOCC3)nn2)cc1 | n
COc1ccc(CC(=O)N(Cc2ccccc2)c2ccccc2C(=O)Nc2cc(OC)ccc2OC)cc1 | n
O=C(c1cc(C2CC2)on1)N(C1CCCCC1)C1CCCCC1 | n
Cc1ccccc1C(=O)N[C@H](C(=O)N1CCC[C@H]1C(=O)NCCc1ccccc1Cl)c1ccccc1 | n
Oc1ccc(-c2ccccc2F)c2cccnc12 | n
CCc1ccc(OCCNc2cc(N3CCNC(C)C3)ccc2[N+](=O)[O-])cc1 (stereo not given) | 12 | TbREL1 conf=n
c1ccc(-c2ccc(C3=Nn4c(nnc4-c4ccccn4)SC3)cc2)cc1 | n
O=C(NCc1ccccc1)OC1CC2CC1[C@H]1CCCCN1C2 (stereo not given in full) | n
COc1cccc(CNC(=O)C2CCC(CNS(=O)(=O)c3cccc4cccnc34)CC2)c1OC (stereo not given) | n
CCC(=O)NC(c1cccs1)c1cc([N+](=O)[O-])c2cccnc2c1OC (stereo not given) | 32.8 | TbREL1 conf=n
Cc1cc(-c2cc(NC(=O)Cc3c[nH]c4ccccc34)ccc2N(C)c2cccnc2)ccc1F | n
Cc1onc(-c2ccccc2)c1-c1n[nH]c(=S)n1-c1ccccc1 | 26 | TbREL1 conf=n
CCC(C)NC(=O)C1CCN(S(=O)(=O)c2ccc3[nH]c(=O)oc3c2)CC1 (stereo not given) | 12.0 | TbREL1 conf=24.8
Cc1ccc(C(=O)N[C@@H](C)CN2C3=NC[C@H](C(C)C)N3C[C@H]2Cc2ccc(O)cc2)cc1Br | n
N#Cc1cccc(Cn2ccc3ccc(-c4ccc5ccn(Cc6ccccc6)c5c4)cc32)c1 | n
Clc1ccc(CN=C(Nc2ccccc2)NC2CCCCC2)cc1 | 13 | TbREL1 conf=15
Cc1ccc(S(=O)(=O)N2CC3(COC(C)(C)OC3)C[C@H]2CON2C(C)(C)CCCC2(C)C)cc1 | n
CCC(C)NC(=O)C1CCN(S(=O)(=O)c2cccnc2)CC1 (stereo not given) | n
C#CCOCCOCCOCCNc1nc(N2CCN(C(=O)[C@H](CCCCN)n3cc(CN)nn3)CC2)nc(N2CCN(C(=O)[C@H](CCC(=O)O)n3cc([C@@H](N)CCCCN)nn3)CC2)n1 | n
COc1ccc(Cn2cc(COC(=O)N3CCCC3)nn2)cc1 | n
Oc1ccc(Nc2ccccc2F)c2cccnc12 | 17.4 | TbREL1 conf=n
SMILES | TbREL1 primary | others
C#CCOCCOCCOCCNc1nc(N2CCN(C(=O)[C@H]([C@@H](C)CC)n3cc([C@@H](N)CC(C)C)nn3)CC2)nc(N2CCN(C(=O)[C@H](Cc3ccc(O)cc3)n3cc([C@@H](N)CC(C)C)nn3)CC2)n1 | n
C[C@@H](N)C(=O)Nc1ccc(Cl)cc1C(=O)c1ccc[nH]1 | n
Nc1cc(S(=O)(=O)c2ccc(O)c(N)c2)ccc1O | n
COC(=O)C1=C(C)N(Cc2ccc(F)cc2)C(=S)NC1c1ccccc1 (stereo not given) | n
O=C(OCC#CCSc1nnc(-c2c[nH]c3ccccc23)o1)c1ccc(F)cc1 | n
CC(=O)c1ccc(Nc2ccc(-c3ccccc3F)nn2)cc1 | 12.8 | TbREL1 conf=n
Oc1ccc(-c2nn[nH]n2)c2cccnc12 | 15.6 | TbREL1 conf=n
Cc1ccc(C(C)C)c(OCCNCCc2ccccc2)c1 | 13.2 | TbREL1 conf=15.2
O=C(CNS(=O)(=O)c1cc2ccccc2s1)N1CCN(c2ccccn2)CC1 | n
COc1ccc(OC)c(CN2C(=O)CN(S(C)(=O)=O)CC2(C)c2nnnn2C2CCCC2)c1 (stereo not given) | n
Cc1c(P(=S)(c2ccccc2)c2ccccc2)[n+]2ccccc2n1C/C=C/c1ccccc1 | 14 | TbREL1 conf=22
Cc1onc(-c2ccccc2)c1C(=O)NC(C)C | n
O=C(CCS(=O)(=O)c1ccccc1)Nc1cc(Cl)ccc1F | n
C[C@@H]1CNCCN1c1ccc(N2CCS(=O)(=O)CC2)c(C#N)c1 | n
COc1cc(C=Nn2c(-c3ccccc3F)n[nH]c2=S)ccc1OCc1ccccc1 | n
C=CCN=C1NC(c2ccc(C(F)(F)F)cc2)C(C(=O)OC)=C(C)N1Cc1ccccc1C(F)(F)F (stereo not given) | n
O=C(NCc1ccccc1)OCCN1CCN(Cc2ccccc2)CCC1=O | n
O=C(Cn1cnc2c(OCc3ccccc3)ncnc21)NCCN1CCOCC1 | n
Cc1ccc(OCCn2c(CCNC(=O)c3ccc(F)cc3F)nc3ccccc32)cc1 | n
COCC(=O)N(c1ccc(C(C)(C)C)cc1)C(C(=O)NC(C)(C)C)c1cccnc1 (stereo not given) | n
Cc1ccc(Cn2cc(/C=C/C(=O)O)c(-c3ccccc3)n2)cc1 | n
O=C(CSc1nnc(-c2ccccc2)n1-c1ccc(Cl)cc1)c1ccccc1Br | n
COc1ccc(C[C@H]2CN3C(=NC[C@@H]3C(C)C)N2C[C@H](C)NC(=O)c2ccc(C)c(Br)c2)cc1 | 13.1 | TbREL1 conf=19.7
NC(=O)/C(=N\O)c1ccccc1 | n
CC(C)C[C@H](NC1(C(=O)NC2CCCCC2)CCCCC1)C(=O)NCC(c1ccccc1)c1ccccc1 | n
C#CCOCCOCCOCCNc1nc(N2CCN(C(=O)[C@H]([C@@H](C)CC)n3cc([C@@H](N)CO)nn3)CC2)nc(N2CCN(C(=O)[C@H](CCCCN)n3cc([C@@H](N)CO)nn3)CC2)n1 | n
